Only some compounds are listed: those with a hit (about 12% of all), similar ones and a draw of the others.
HP1b binding inh – blocks HP1-beta chromodomain binding to methylated histone tails. P83916. AlphaScreen HP1-beta / biotin-H3K9me3 peptide binding. Potency, µM (titrated, usually from 114 µM), usual class: inhibitors. actives 0.56% (n = 390,000); note: nearly all actives have a fitted effect of over 70% in size
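AlphaScreen: HP1-beta (50 nM) preformed 30 min with biotin-H3(1-18)K9me3 peptide (50 nM) in PBS pH 7.4, 0.01% Tween-20. Compound added for 30 min at RT, then streptavidin donor/nickel chelate acceptor beads (10 ug/mL) for 30 min.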
BAZ2B block – BAZ2B (human) inhibition | Q9UIF8 | AlphaScreen BAZ2B-H3K14Ac peptide displacement | Potency, µM (series often up to 114 µM), most hits filed as inhibitors | actives 4.4% (n = 360,000); note: nearly all actives have a fitted effect of over 60% in size
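BAZ2B (50 nM) with biotin-H3(5-23)K14Ac peptide (50 nM) in PBS pH 7.4, 0.01% Tween-20, preformed 30 min, then compound 30 min at room temperature; top concentration 110uM. AlphaScreen streptavidin donor/nickel chelate acceptor beads (10 ug/mL final), 20 min dark, signal read.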
G9a block – G9a (human) methyltransferase inhibition. actives 8.8% (n = 350,000). Q96KQ7. AID 504332. Potency, µM (titrated, usually from 102 µM), hits mostly inhibitors. G9a H3K9 monomethylation, AlphaScreen, 2 h; note: nearly all actives have a fitted effect of over 75% in size
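Enzyme 20 nM + cpd, 15 min RT; add b-H3K9 pep 500 nM / SAM 20 uM; 2 h RT; anti-H3K9me1 Ab 0.5 ug/mL + SA donor / anti-rabbit acceptor beads 20 ug/mL each, 10 min; AlphaScreen read.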
JMJD2A Tudor – inhibitors of human JMJD2A Tudor domain | O75164 | AlphaScreen JMJD2A-Tudor / H3K4me3 peptide binding | Potency, µM (titrated, usually from 114 µM), hits mostly inhibitors | actives 4.4% (n = 390,000) | AID 504339; note: nearly all actives have a fitted effect of over 50% in size
Sfp PPTase inh – Sfp phosphopantetheinyl transferase inhibition; actives 3.5% (n = 310,000); Q9F4F7; Potency, µM, most hits filed as inhibitors; Biochemical Sfp PPTase activity, qHTS; AID 1490;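 note: the enzyme is Sfp with the accession as filed and its product quenches rhodamine fluorescence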
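Buffer: 50 mM Hepes-Na pH 7.6, 10 mM MgCl2, 0.01% Nonidet P-40, 0.01% BSA. Enzyme 15 nM, pre-exposed to compound 15 min; substrates then added and fluorescence change tracked over 30 min.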
Each line names hits and unclear results; the compound was inactive in the other large screens. Calls come from the whole dose curve; as a rule, active = well fitted curve in the direction sought with a large enough effect; inconclusive = small, poorly fitted or top-dose-only effect, or another doubt; inactive = no such curve, though single readings can be large; an effect the other way counts as inactive or inconclusive.

COc1cc(CCN2C(=O)c3cccc4cccc(c34)C2=O)c(S(=O)(=O)NCCO)cc1OC	JMJD2A Tudor inconclusive
CCCN1C(=O)/C(=C/c2ccc3c(c2)OCO3)NC1=S	none
CCOC(=O)Cc1csc(NC(=O)Cc2ccc(Br)cc2)n1	G9a block 56µM
Cc1cc(NC(=O)CSc2nnc(CNc3cccc(C(F)(F)F)c3)n2Cc2ccco2)no1	none
O=C(c1ccc(-n2c(SCc3cccc(F)c3)nc3ccccc3c2=O)cc1)N1CCOCC1	JMJD2A Tudor 39.8µM
Cc1nc2nc[nH]c2cc1Br	none
CC1CC(C)CN(C(=O)CSc2nnc(-c3ccc(F)cc3)o2)C1 (stereo not drawn)	G9a block 71µM
NC(=O)COC(=O)c1ccc2c(c1)S(=O)(=O)c1ccccc1C2=O	none
CCc1nnc(NC(=O)[C@@H]2CCCN2S(=O)(=O)c2ccc3c(c2)OCCO3)s1	none (no result: G9a block)
CCOc1ccc(CNC(=O)c2ccc3c(c2)c(C)c(C)n3C)cc1	BAZ2B block 39.8µM, JMJD2A Tudor inconclusive (no result: Sfp PPTase inh)
CCC1(c2ccc(Cl)cc2)NC(=S)N(c2ccccc2)N1 (stereo not drawn)	G9a block 13µM, Sfp PPTase inh 56µM
CCc1ccc(OCC(=O)N/N=C/c2cc([N+](=O)[O-])ccc2N2CCOCC2)cc1	none
CCn1c(C)cc(/C=C2/NC(=O)N(CC(=O)Nc3cccc(C)c3)C2=O)c1C	G9a block 45µM
O=C(Nc1ccc(N2CCOCC2)c(Cl)c1)c1ncn[nH]1	BAZ2B block 18µM, JMJD2A Tudor 56µM
N#Cc1ccccc1NC(=O)CN1CCN(Cc2ccccc2)CC1	none
COc1cc(/C=N/NC(=O)CC#N)cc(Br)c1O	HP1b binding inh inconclusive, BAZ2B block 50.1µM, JMJD2A Tudor 35.5µM
COc1cc(C2NC(=O)C(C#N)=C(S)N2c2ccccc2)ccc1OC(C)C (stereo not drawn)	G9a block inconclusive, Sfp PPTase inh 40µM
COCCn1c(SCc2ccc(OC)c(F)c2)nnc1-c1ccncc1	none
Cc1ccc(S(=O)(=O)/N=C2\C=C(Nc3cccc(C(=O)O)c3)C(=O)c3ccccc32)cc1	HP1b binding inh inconclusive, BAZ2B block 12.6µM, G9a block 10µM, JMJD2A Tudor 44.7µM
CC(Oc1ccccc1F)c1nnc(SCC(=O)N(c2ccccc2)C2CCS(=O)(=O)C2)o1 (stereo not drawn)	none (no result: BAZ2B block, G9a block, Sfp PPTase inh)
Clc1cccc(OCCCCN2CCCCC2)c1	HP1b binding inh inconclusive, BAZ2B block 56µM, G9a block inconclusive, JMJD2A Tudor 22µM
O=C(Cc1ccccc1)Nc1ccc(N2CCCC2)cc1	BAZ2B block inconclusive, G9a block 8.9µM, JMJD2A Tudor inconclusive, Sfp PPTase inh inconclusive
CC(C)C[C@@H]1CN=C(N)N1C[C@@H]1CCCN1C[C@H](C)N1C[C@@H](Cc2ccccc2)N(CCCC2CCCC2)C1=N	JMJD2A Tudor inconclusive (no result: BAZ2B block, G9a block, Sfp PPTase inh)
Cc1ccc(C)c(NC(=O)C2CC=CCC2C(=O)O)c1 (stereo not drawn)	none
O=C(CN1C(=O)NC2(CCCCCC2)C1=O)Nc1ccc(Br)cc1Br	none (no result: Sfp PPTase inh)
CN1CCN(C2=Nc3c(Cl)cc(Cl)c4cccc2c34)CC1	HP1b binding inh inconclusive, BAZ2B block 28.2µM, G9a block inconclusive, JMJD2A Tudor 50.1µM
Cc1nc(SCc2ccccc2F)c2oc3ccccc3c2n1	Sfp PPTase inh 79.4µM
O=[N+]([O-])c1ccc(S(=O)(=O)N/N=C/c2ccc3c(c2)OCO3)cc1	BAZ2B block inconclusive, G9a block 50µM
COc1ccc(S(=O)(=O)c2cc3cc(C(C)(C)C)cc(O)c3oc2=O)cc1	BAZ2B block 25µM, G9a block 16µM, JMJD2A Tudor inconclusive (no result: Sfp PPTase inh)
O=C(O)c1cc(O)c2c(c1)[C@@H]([C@H]1c3cc(C(=O)O)cc(O)c3C(=O)c3c(O[C@@H]4O[C@H](CO)[C@@H](O)[C@H](O)[C@H]4O)cccc31)c1cccc(OC3O[C@H](CO)[C@@H](O)[C@H](O)[C@H]3O)c1C2=O (stereo partly drawn)	BAZ2B block 0.79µM, G9a block 1.3µM, JMJD2A Tudor 0.32µM (no result: Sfp PPTase inh)
O=C(Cc1cccs1)N/N=C/C=C/c1ccco1	HP1b binding inh 28µM, BAZ2B block 45µM, G9a block 40µM, JMJD2A Tudor inconclusive, Sfp PPTase inh inconclusive
O=C(O)/C=C/C(=O)Nc1ccc(Oc2ccc(NC(=O)/C=C/C(=O)O)cc2)cc1	BAZ2B block 50.1µM, G9a block inconclusive (no result: HP1b binding inh, JMJD2A Tudor)
COC(=O)c1sccc1NC(=O)CN(C)NS(=O)(=O)c1ccc([N+](=O)[O-])cc1	JMJD2A Tudor 56µM
O=C(Nc1c2c(nn1-c1ccc(F)cc1)CS(=O)(=O)C2)c1ccc(Br)o1	none
O=c1oc2cc(O)ccc2c2ccccc12	BAZ2B block inconclusive, G9a block 2µM
CSc1ccc(-c2sc(Nc3ccccc3)n[n+]2-c2ccc(F)cc2)cc1	BAZ2B block inconclusive, G9a block 50µM, JMJD2A Tudor 56µM
COc1ccc2nc(NC(=S)N(C)C)sc2c1	HP1b binding inh inconclusive, BAZ2B block inconclusive, G9a block 1.4µM, JMJD2A Tudor 25µM, Sfp PPTase inh inconclusive
O=C(O)/C=C/c1ccc(S(=O)(=O)Nc2ccc3[nH]c(=O)[nH]c3c2)cc1	none
Cc1cccc(OCCCN2CCCCCC2)c1	HP1b binding inh inconclusive, BAZ2B block 79µM, G9a block 6.3µM, JMJD2A Tudor 7.9µM
CCOC(=O)CSc1nc(-c2ccc(Cl)cc2)cc(C(F)(F)F)c1C#N	none (no result: Sfp PPTase inh)
Cc1ccc(NC(=O)CSc2n[nH]c(C)c2[N+](=O)[O-])cc1	none
Fc1ccc(NC(=S)NCc2ccccn2)cc1	none
O=C(c1cc2ccccc2o1)N1CCN(c2ccccn2)CC1	HP1b binding inh inconclusive, BAZ2B block inconclusive
COc1cccc(CN2CCNC(=O)C2CC(=O)N2CCCCO2)c1OC (stereo not drawn)	G9a block 71µM
CCOC(=O)C1C(=O)CC(C)(O)C(C(=O)OCC)C1c1ccc(NC(C)=O)cc1 (stereo not drawn)	none
CCn1c(=S)sc2c(=O)n(-c3ccccc3)c(SC)nc21	G9a block 45µM, Sfp PPTase inh inconclusive
COc1cc(C2C(C(=O)c3ccc(C)o3)=C(O)C(=O)N2CCN2CCOCC2)ccc1OCCC(C)C (stereo not drawn)	G9a block 31.6µM, JMJD2A Tudor inconclusive
COc1ccc(-c2cc(C(F)F)nc(-n3nc(C)cc3C)n2)cc1	Sfp PPTase inh 50µM
COC(=O)c1c[nH]n2c(=O)c(Cl)c(C)nc12	none
COCCN(C(=O)COC(=O)c1ccc(C)s1)c1c(N)n(Cc2ccccc2)c(=O)[nH]c1=O	none (no result: Sfp PPTase inh)
COc1cccc(OCc2nnc(SCC(=O)N3c4ccccc4Sc4ccc(Cl)cc43)o2)c1	G9a block 28µM
Cc1cc(=O)n(Cc2ccccc2)c(O)c1C#N	BAZ2B block inconclusive
CCCc1cc(C(=O)Nc2sc(C(C)=O)c(C)c2C(=O)OCC)no1	G9a block inconclusive
Cc1ccc2nc(-c3ccc(NC(=O)CN4C(=O)NC(C)(c5ccc(OC(F)F)cc5)C4=O)cc3)sc2c1 (stereo not drawn)	G9a block inconclusive
COc1ccc(S(=O)(=O)N(C)C)cc1NC(=O)CCNC(=O)c1ccccc1OC	none
Cc1cc(NC(=O)CSc2ncnc3sc4c(c23)CCC(C)C4)no1 (stereo not drawn)	none (no result: HP1b binding inh, JMJD2A Tudor)
O=[N+]([O-])c1cc2c(cc1/C=N/Nc1nc(Nc3ccccc3)nc(N3CCCCC3)n1)OCO2	none
O=C(Nc1ccccc1)C(CCCCN1C(=O)c2ccccc2C1=O)N1C(=O)c2ccccc2C1=O (stereo not drawn)	none (no result: BAZ2B block, G9a block, Sfp PPTase inh)
O=[N+]([O-])c1cc(S(=O)(=O)N2CCCC2)ccc1NN=C1CCCCC1	none
C#C[C@]1(O)CCC2C3CCC4=C(CCC(=O)C4)C3CC[C@@]21C (stereo partly drawn)	none (no result: HP1b binding inh, BAZ2B block, JMJD2A Tudor)
CC(C)c1ccc(S(=O)(=O)c2nnn3c2nc(N2CCCCC2)c2sccc23)cc1	none (no result: Sfp PPTase inh)
CC(NC(=O)c1ccco1)C(=O)N1CC=C(c2ccccc2)CC1 (stereo not drawn)	none (no result: BAZ2B block, G9a block, Sfp PPTase inh)
COc1ccc([C@@H]2[C@H]3CN(C(C)=O)CC=C3C(C#N)=C(N)C2(C#N)C#N)c2ccccc12	G9a block 45µM

Source: PubChem
